The results in this text go back to PubChem BioAssay (EPA / NIEHS).

The source made the active and inactive calls. Rule for the calls: active = hit-call score of the fitted dose curve at least 0.9, where 1 is the maximum; inactive = score below 0.9.

Sequence of Paired box protein Pax-6 (Homo sapiens) (P26367 whole entry, looked up): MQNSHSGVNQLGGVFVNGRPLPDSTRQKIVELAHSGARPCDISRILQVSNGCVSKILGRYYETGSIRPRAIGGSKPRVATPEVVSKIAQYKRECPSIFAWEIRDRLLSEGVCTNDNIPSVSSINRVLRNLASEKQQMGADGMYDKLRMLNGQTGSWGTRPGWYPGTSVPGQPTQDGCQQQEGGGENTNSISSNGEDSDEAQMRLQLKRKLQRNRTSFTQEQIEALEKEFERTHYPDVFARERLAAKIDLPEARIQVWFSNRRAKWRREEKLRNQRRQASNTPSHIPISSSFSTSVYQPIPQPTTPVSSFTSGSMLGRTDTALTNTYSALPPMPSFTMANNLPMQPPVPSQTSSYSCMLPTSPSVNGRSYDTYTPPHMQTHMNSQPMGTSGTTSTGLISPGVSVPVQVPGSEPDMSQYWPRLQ

This assay has as its target Paired box protein Pax-6 (Homo sapiens) (UniProt P26367). Briefly: ATG_Pax6_CIS: Attagene CIS-FACTORIAL HepG2 Assay for human Paired Box 6 (PAX6) (AID 2282956). The note with it: HepG2 CIS-FACTORIAL PAX6 reporter transcription, RNA readout; actives raise or lower the signal. The procedure:
ATG_CIS is a cell-based, multiplexed-readout assay that uses HepG2, a human liver cell line, with measurements taken at 24 hours after chemical dosing in a 24-well plate.ATG_Pax6_CIS is one of 52 assay component(s) measured or calculated from the ATG_CIS assay. It is designed to make measurements of mRNA induction, a form of inducible reporter, as detected with fluorescence intensity signals by Reverse transcription polymerase chain reaction (RT-PCR) and Capillary electrophoresis technology.Data from the assay component ATG_Pax6_CIS was analyzed into 1 assay endpoint. This assay endpoint, ATG_Pax6_CIS, was analyzed with bidirectional fitting relative to DMSO as the negative control and baseline of activity. Using a type of inducible reporter, measures of mRNA for gain or loss-of-signal activity can be used to understand the reporter gene at the transcription factor-level as they relate to the gene PAX6. Furthermore, this assay endpoint can be referred to as a primary readout, because this assay has produced multiple assay endpoints where this one serves a reporter gene function. To generalize the intended target to other relatable targets, this assay endpoint is annotated to the dna binding intended target family, where the subfamily is paired box protein.
Human liver HepG2 cells are transiently transfected with multiple reporter transcription units (MRTUs) in 6-well plates using FuGene 6 reagent (Roche; 3 ml FuGene/1 mg DNA). The MRTU constructs are regulated by a cis-regulating element (promoter). […] A major difference between the CIS and TRANS system is that in CIS activities of endogenous TFs are measured, whereas the TRANS assay evaluates changes in activities of exogenous, chimeric NR-Gal4 proteins. […] At the end of 24 hour incubation, total RNA was isolated using TriZol reagent (Invitrogen). The isolated RNA is then reverse-transcribed using oligo(dT) primer and Mo-MLV reverse transcriptase (Invitrogen) with DNAse I (Ambion) treatment for 30 min. The one-tenth of the produced cDNA was amplified by PCR using Taq DNA polymerase (Invitrogen) and two reporter sequence-specific primers. The PCR products were fluorescently labeled by primer extension with 6-arboxyfluorescein (6-FAM) 5'-labeled reporter sequence-specific primer (2 min at 95 C, 20 s at 68 C and 10 min at 72 C) and these products were digested with 5U of HpaI (New England Biolabs) for 2h at 37 C. The fragments were purified using Qiaquick PCR columns (Qiagen), analyzed on an ABI 3130xL genetic analyzer (Applied Biosystems) with peak positions identified by using a set of X-rhodamine (ROX)-labeled MapMarker1000 molecular weight standards (BioVentures). The raw capillary electrophoresis data was processed using Attagraph software (Attagene).
`CC(C)OC(=O)Nc1ccccc1`: the outcome was inactive. As for `c1cc[c]([Hg][c]2ccccc2)cc1`, the call was inactive. Take `CC(C)c1cccc(C(C)C)c1O`: the call was inactive. Turning to `O=C(O)C(F)(F)C(F)(F)C(F)(F)C(F)(F)C(F)(F)C(F)(F)F`, the outcome was inactive.

In the case of `CCCCCCCCc1ccc(O)cc1`, the outcome was inactive. As to `Cc1ccc2ccccc2c1C`, the outcome was inactive. The term AC50 denotes the midpoint of the concentration-response curve, whichever way the signal moves. On to `Oc1ccc(-c2ccccc2)cc1`, for which the AC50 was 100 µM (active). With `CC(C)(c1ccc(OCC2CO2)cc1)c1ccc(OCC2CO2)cc1` (stereo not given), the half-maximal activity concentration (AC50) was 39.2 µM (active). Take `ClCc1ccccn1`: the molecule was classed as inactive. Take `C[C@H]1CCCC(=O)CCC/C=C/c2cc(O)cc(O)c2C(=O)O1`: the call was inactive. For the molecule `CCOC(=O)Nc1cccc(OC(=O)Nc2ccccc2)c1`, the call was inactive.

As for `C[C@@H]1C[C@@H]([C@H](O)CC2CC(=O)NC(=O)C2)C(=O)[C@@H](C)C1`, the molecule was classed as inactive. On the same count and under the same terms, to `Cl/C=C\C[N+]12CN3CN(CN(C3)C1)C2` belongs “inactive”; to `CC(Br)C(=O)O` (stereo not given), “inactive”. On the same count and under the same terms, the same measure for `OCC(O)CCl` (stereo not given): “inactive”; for `O=C(NCO)NCO`: “inactive”. Still for that read-out and setting: the same measure for `Clc1ccc(COC(Cn2ccnc2)c2ccc(Cl)cc2Cl)cc1` (stereo not given): “inactive”; for `COc1ccc(C=O)cc1`: “inactive”; for `CCC(=O)C(CC(C)N(C)C)(c1ccccc1)c1ccccc1` (stereo not given): “inactive”. Regarding `COc1ccc(C=O)cc1OC`, the molecule was classed as inactive. Consider `O=C(OC1CCCCC1)c1ccccc1C(=O)OC1CCCCC1`, for which the molecule was classed as inactive. In the case of `C=C(C)C(=O)[O][Sn]([CH2]CCC)([CH2]CCC)[CH2]CCC`, the AC50 is 0.514 µM (active). Turning to `NC(=O)O`, the result was inactive. `CN(C)P(=O)(N(C)C)N(C)C`: the molecule was called inactive. Consider `ClCc1cccnc1`, for which the AC50 was 75.4 µM (active). As to `CNC(=O)O/N=C/C(C)(C)S(C)=O` (stereo not given), the call was inactive. For the molecule `N#Cc1ccccn1`, the molecule was classed as inactive. With `CCCCCCCCSC(=O)Oc1cc(Cl)nnc1-c1ccccc1`, the AC50 was 146 µM (active). For the molecule `O=C1C(Cl)=C(Cl)C(=O)c2ccccc21`, the call was inactive. For `Cc1ccccc1C(=O)Nc1cccc(OC(C)C)c1`, the molecule was called inactive.

As to `O=[N+]([O-])c1c(Cl)c(Cl)cc(Cl)c1Cl`, the molecule was called inactive. Turning to `ClC1(Cl)C2(Cl)C3(Cl)C4(Cl)C(Cl)(Cl)C5(Cl)C3(Cl)C1(Cl)C5(Cl)C24Cl` (stereo not given), the outcome was inactive. For the molecule `O=C1CCCN1`, the call was inactive. Take `Nc1ncc([N+](=O)[O-])s1`: the molecule was called inactive. For `CC(C)c1ccc(CO)cc1`, the outcome was inactive. On to `Clc1ccc(C2(Cn3cncn3)CC(Br)CO2)c(Cl)c1` (stereo not given), for which the call was inactive. As to `CNC`, the molecule was called inactive. Take `CCCCCCCCCl`: the result was inactive.

For the molecule `CCC(=O)c1ccccc1`, the result was inactive. The same measure, in the same setting: to `ClC(Cl)=C(Cl)C(Cl)=C(Cl)Cl` belongs “inactive”.
